Values joined by “and” are separate entries in the source; they are usually repeats but may differ in a detail not shown here. Equal values may be shown once. About 83,000 compounds went through this panel and 20% of them were active in at least one assay; those are over-represented in the sample as a whole.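 96-well plates, one dose, 48 hours. Percent growth reported; active if below 10.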 Active and inactive are the calls of the source.
Each molecule was assayed on M14 melanoma (assay: NCI-60 one-dose screen, 48 h (100 = growth as untreated, 0 = no growth, -100 = all killed)). Conditions: 10 µM.
Experimental: Growth inhibition of the M14 human tumor cell line is measured as a screen for anti-cancer activity. Cells are grown in 96 well plates and exposed to the test compound for 48 hours. Compounds are tested at a single concentration, which is 10^-5 M for most compounds. The reported endpoint is percent growth (GI% or GIPRCNT), where numbers from 0 - 100% represent growth inhibition, and numbers from -100% - 0 represent cell death. For example, a value of 40 represents 60% growth inhibition. A value of 0 means no net growth occurred over the course of the experiment. A value of -40 indicates 40% of cells at the beginning of the experiment died by the end of the experiment. A value of -100 means all cells are dead at the end of the experiment.
NCI-60 Human Tumor Cell Lines Screen was performed using the standard one-dose NCI protocol, which is described in more detail at https://dtp.cancer.gov/discovery_development/nci-60/default.htm.
Compounds with GIPRCNT values below 10 were considered active. Activity score was based on GIPRCNT using the following formula: […]
Score is 0 for GIPRCNT values of 100 or above, 50 for GIPRCNT values of 0, and 100 for GIPRCNT values of -100.
For `CCc1ccccc1-n1c(N)c(C#N)c(-c2ccc(OC)c(OC)c2)c(C#N)c1=O`, the growth was 112% (inactive).
With `COc1ccc(Cl)cc1C(=O)NCCc1ccc(S(=O)(=O)NC(=O)NC2CCCCC2)cc1` the growth was 113% (inactive) and 104% (inactive).

Same assay, conditions: 10 µM unless noted
With `COc1ccccc1/C=N\N=C(N/N=C/c1ccccc1OC)N/N=C/c1ccccc1OC` the growth was 59.9% (inactive) and 26.6% (inactive).
`CC(C)CNC(=O)c1ccccc1C(=O)NC1(C(=O)NCC(C)C)CCCC1` was tested, and the growth was 108% (inactive) and 102% (inactive).
For `Oc1nc(NCCc2ccccc2)sc1/C=C1\C=Nc2ncccc21`, the growth was 31.7% (inactive) and 29.9% (inactive).
`COc1ccccc1NC(=O)OCC#CCOC(=O)Nc1ccccc1OC` was tested, and the growth was 106% (inactive) and 95.5% (inactive).
For `CN(C)c1ccc2nc3ccc(=[N+](C)C)cc-3sc2c1`, the growth was 2.78% (active) and 3.94% (active) and 15.5% (inactive).
In the case of `CCN(CC)CCc1nc(-c2ccccc2)no1`, the growth was 87.9% (inactive) and 98.5% (inactive).
In the case of `COc1ccc(NC(=S)Nc2ccccn2)cc1`, the growth was 106% (inactive).
With `O=CC(O)C(O)C(O)CO` (stereo not given) the growth was 113% (inactive) and 98% (inactive).
For `CC1=C(/C=C/C(C)=C/C=C/C(C)=C/C(=O)Nc2ccc(O)cc2)C(C)(C)CCC1`, the growth was 53.5% (inactive).
In the case of `Cc1ccc(NCSc2ccc(Cl)cc2)cc1`, the growth was 76% (inactive) and 89% (inactive).
With `COc1cc(-c2nccc3cc4c(cc23)OCO4)cc(OC)c1OC` the growth was 14% (inactive) and 23.1% (inactive).
For `Cc1cc(-c2ccc(NS(=O)(=O)c3ccccc3)c(C)c2)ccc1NS(=O)(=O)c1ccccc1`, the growth was 87.4% (inactive) and 99% (inactive).
In the case of `Cn1c(SSc2ccc(-c3cccnc3)n2C)ccc1-c1cccnc1`, the growth was 101% (inactive) and 98.4% (inactive).
`CCCCCn1sc(=O)n(Cc2ccc(CNC(=O)C(C)c3ccc(CC(C)C)cc3)cc2)c1=O` (stereo not given) was tested, and the growth was 95.2% (inactive) and -67.6% (active).
For `O=S(=O)(Nc1ccccc1)C1CCCCC1`, the growth was 101% (inactive) and 99.5% (inactive).
For `C#CCN(C)Cc1ccccc1`, the growth was 97.3% (inactive) and 96.8% (inactive).
For `CO/N=C/C=C\C(=O)N/C=C/C[C@H]1/C=C/[C@H](O)/C=C\C=C\c2cccc(O)c2C(=O)O1`, the growth was -13.4% (active) and -41% (active).
For `CN(C)CCC(=O)c1ccc(Cl)cc1`, the growth was 98.6% (inactive) and 109% (inactive).
`CC(C)C(=O)Nc1ccc([N+](=O)[O-])c(C(F)(F)F)c1` was tested, and the growth was 98.9% (inactive) and 92.9% (inactive).
In the case of `Cc1ccc(-c2noc(CC(=O)c3ccc([N+](=O)[O-])cc3)n2)cc1`, the growth was 96.5% (inactive).
For `O=C(O)c1cc(C(=O)O)cc([N+](=O)[O-])c1`, the growth was 99.8% (inactive).
In the case of `CCCCCN(CCCCC)CC(O)c1cc2c(c3ccccc13)CCCC2` (stereo not given), the growth was 76.8% (inactive) and 72.4% (inactive).
For `O=c1c2ccccc2nc2n1Cc1nc3ccccc3c(=O)n1C2`, the growth was 89.3% (inactive) and 94.1% (inactive).
For `CCN(CC)CCCC(CNc1ccnc2cc(Cl)ccc12)c1ccc(Cl)cc1` (stereo not given), the growth was -84.7% (active) and -71.4% (active).
In the case of `OCCN1CCN(CCCN2c3ccccc3Sc3ccc(Cl)cc32)CC1`, the growth was -76.7% (active) and 50.1% (inactive).
`Cc1nn(-c2ccc(Cl)cc2)c2ncnc(N/N=C/c3ccccc3O)c12` was tested, and the growth was 0.303% (active).
With `CC(C)Cc1ccc(C(C)C(=O)NCc2ccc(Cn3c(=O)sn(CCCCl)c3=O)cc2)cc1` (stereo not given) the growth was 94% (inactive) and -58.1% (active).
`COc1ccc(S(=O)(=O)N2CCOCC2)cc1NC(=O)c1[nH]c(C)c2c1CCCCC2=O` was tested, and the growth was 109% (inactive) and 102% (inactive).
For `OCCN1CCN(CCO)CC1`, the growth was 102% (inactive) and 91.1% (inactive) and 103% (inactive).
For `Nc1ccc2ccc(N)cc2c1`, the growth was 84.1% (inactive).
With `O=C1c2ccccc2C(=O)N1/N=C/c1ccc2c(c1)OCO2` the growth was 99.7% (inactive).
`COc1ccc2nc(Cl)cc(C)c2c1` was tested, and the growth was 100% (inactive) and 109% (inactive).
In the case of `O=C(c1ccc(Cl)cc1)C(NCCO)c1ccc(Cl)cc1` (stereo not given), the growth was 101% (inactive) and 104% (inactive).
With `CC(=O)Nc1cc(S(=O)(=O)O)cc2cc(S(=O)(=O)O)c(N=Nc3ccccc3)c(O)c12` the growth was 103% (inactive) and 97.8% (inactive).
In the case of `CNC(=O)c1cccc(-c2ccc3c(N4CCOC[C@@H]4C)nc(N4CCOC[C@@H]4C)nc3n2)c1`, the growth was -3.53% (active) and -5.57% (active).
In the case of `Clc1ccc(SSc2ccc(Cl)cc2)cc1`, the growth was 93.6% (inactive) and 94.1% (inactive).

Same assay, conditions: 100 µM
With `CCc1ccccc1-n1c(N)c(C#N)c(-c2ccc(OC)c(OC)c2)c(C#N)c1=O` the growth was 37.1% (inactive).
`COc1ccc(Cl)cc1C(=O)NCCc1ccc(S(=O)(=O)NC(=O)NC2CCCCC2)cc1` was tested, and the growth was 67.9% (inactive).
